# Assay results reported in the supplement of paper PMC12282887.
# ± gives the standard deviation of the averaged measurements.
# How the values were obtained:
# Assay in all cases: promoter activity interaction Z-score (Lux/OD deviation from empty-vector control); higher = stronger promoter induction by the compound
# [1] = system: E. coli BW25113 acrABp lux reporter
# Procedure, shortened: (§1)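 E. coli BW25113 (wild type or marA, soxS or rob deletion) carrying low-copy luxCDABE promoter reporters grew in 40 µl LB Lennox in 384-well plates at 37°C. Each compound was tested at four 1:2 dilutions in biological duplicates. OD600 and luminescence were read every 30 min for 12 h. Areas were taken over 0–8 h (wild type) or 1–9 h (mutants), and wells below 10% of median growth area were removed. The score is the Z-transformed residual of growth-normalised luminescence fitted against the empty-vector control.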
# [2] = system: E. coli BW25113 micFp lux reporter
# Procedure, shortened: as §1
# [3] = system: E. coli BW25113 ompFp lux reporter
# Procedure, shortened: as §1
# [4] = system: E. coli BW25113 robp lux reporter
# Procedure, shortened: as §1
# [5] = system: E. coli BW25113 soxSp lux reporter
# Procedure, shortened: as §1
# [6] = system: E. coli BW25113 tolCp lux reporter
# Procedure, shortened: as §1
# [7] = 11.9 µg/ml, genetic background: wild type
# [8] = 11.9 µg/ml, genetic background: ΔmarA
# [9] = 11.9 µg/ml, genetic background: Δrob
# [10] = 11.9 µg/ml, genetic background: ΔsoxS
# [11] = 23.7 µg/ml, genetic background: wild type
# [12] = 23.7 µg/ml, genetic background: ΔmarA
# [13] = 23.7 µg/ml, genetic background: Δrob
# [14] = 23.7 µg/ml, genetic background: ΔsoxS
# [15] = 47.4 µg/ml, genetic background: wild type
# [16] = 47.4 µg/ml, genetic background: ΔmarA
# [17] = 47.4 µg/ml, genetic background: Δrob
# [18] = 47.4 µg/ml, genetic background: ΔsoxS
# [19] = 94.8 µg/ml, genetic background: wild type
# [20] = 94.8 µg/ml, genetic background: ΔmarA
# [21] = 94.8 µg/ml, genetic background: Δrob
# [22] = 94.8 µg/ml, genetic background: ΔsoxS
smiles,measurement,setting,value
NCCc1ccc(O)c(O)c1 [Dopamine],promoter activity interaction Z-score,[1]; [7],0.174 ± 0.27
same,promoter activity interaction Z-score,[1]; [8],-0.87 ± 0.6
same,promoter activity interaction Z-score,[1]; [9],-0.259 ± 0.25
same,promoter activity interaction Z-score,[1]; [10],0.316 ± 0.49
same,promoter activity interaction Z-score,[1]; [11],-0.0683 ± 0.28
same,promoter activity interaction Z-score,[1]; [12],-0.0201 ± 0.65
same,promoter activity interaction Z-score,[1]; [13],-0.428 ± 0.0062
same,promoter activity interaction Z-score,[1]; [14],-0.0876 ± 0.18
same,promoter activity interaction Z-score,[1]; [15],0.18 ± 0.084
same,promoter activity interaction Z-score,[1]; [16],-1.12 ± 0.53
same,promoter activity interaction Z-score,[1]; [17],-0.499 ± 0.094
same,promoter activity interaction Z-score,[1]; [18],-0.0203 ± 0.46
same,promoter activity interaction Z-score,[1]; [19],-0.304 ± 0.4
same,promoter activity interaction Z-score,[1]; [20],-0.754 ± 0.56
same,promoter activity interaction Z-score,[1]; [21],-0.623 ± 0.094
same,promoter activity interaction Z-score,[1]; [22],-0.852 ± 0.031
same,promoter activity interaction Z-score,[2]; [7],-0.0957 ± 0.4
same,promoter activity interaction Z-score,[2]; [8],-0.00669 ± 0.09
same,promoter activity interaction Z-score,[2]; [9],-0.0714 ± 0.048
same,promoter activity interaction Z-score,[2]; [10],-0.289 ± 0.13
same,promoter activity interaction Z-score,[2]; [11],0.149 ± 0.39
same,promoter activity interaction Z-score,[2]; [12],0.0171 ± 0.089
same,promoter activity interaction Z-score,[2]; [13],-0.0648 ± 0.13
same,promoter activity interaction Z-score,[2]; [14],-0.0534 ± 0.087
same,promoter activity interaction Z-score,[2]; [15],-0.077 ± 0.31
same,promoter activity interaction Z-score,[2]; [16],-0.0143 ± 0.025
same,promoter activity interaction Z-score,[2]; [17],-0.12 ± 0.027
same,promoter activity interaction Z-score,[2]; [18],-0.221 ± 0.014
same,promoter activity interaction Z-score,[2]; [19],-0.3274 ± 0.00091
same,promoter activity interaction Z-score,[2]; [20],0.0328 ± 0.11
same,promoter activity interaction Z-score,[2]; [21],-0.149 ± 0.093
same,promoter activity interaction Z-score,[2]; [22],-0.745 ± 0.067
same,promoter activity interaction Z-score,[3]; [7],0.401 ± 0.57
same,promoter activity interaction Z-score,[3]; [8],-0.363 ± 0.16
same,promoter activity interaction Z-score,[3]; [9],-0.182 ± 0.48
same,promoter activity interaction Z-score,[3]; [10],-0.36 ± 0.38
same,promoter activity interaction Z-score,[3]; [11],-0.18 ± 0.33
same,promoter activity interaction Z-score,[3]; [12],0.285 ± 0.88
same,promoter activity interaction Z-score,[3]; [13],-0.131 ± 0.68
same,promoter activity interaction Z-score,[3]; [14],-0.722 ± 0.37
same,promoter activity interaction Z-score,[3]; [15],0.112 ± 0.24
same,promoter activity interaction Z-score,[3]; [16],-0.55 ± 0.36
same,promoter activity interaction Z-score,[3]; [17],-0.52 ± 0.2
same,promoter activity interaction Z-score,[3]; [18],-0.843 ± 0.13
same,promoter activity interaction Z-score,[3]; [19],-0.811 ± 0.18
same,promoter activity interaction Z-score,[3]; [20],-0.358 ± 0.12
same,promoter activity interaction Z-score,[3]; [21],-0.473 ± 0.64
same,promoter activity interaction Z-score,[3]; [22],-1.22 ± 0.11
same,promoter activity interaction Z-score,[4]; [7],0.58 ± 0.43
same,promoter activity interaction Z-score,[4]; [8],-0.0165 ± 0.28
same,promoter activity interaction Z-score,[4]; [9],-0.285 ± 0.42
same,promoter activity interaction Z-score,[4]; [10],-0.285 ± 0.27
same,promoter activity interaction Z-score,[4]; [11],0.285 ± 0.52
same,promoter activity interaction Z-score,[4]; [12],1.42 ± 1.2
same,promoter activity interaction Z-score,[4]; [13],-0.0375 ± 0.68
same,promoter activity interaction Z-score,[4]; [14],0.593 ± 1.6
same,promoter activity interaction Z-score,[4]; [15],0.737 ± 0.14
same,promoter activity interaction Z-score,[4]; [16],-0.645 ± 0.12
same,promoter activity interaction Z-score,[4]; [17],-0.805 ± 0.17
same,promoter activity interaction Z-score,[4]; [18],-1.1 ± 0.16
same,promoter activity interaction Z-score,[4]; [19],-0.828 ± 0.0096
same,promoter activity interaction Z-score,[4]; [20],0.583 ± 0.9
same,promoter activity interaction Z-score,[4]; [21],-1.32 ± 0.2
same,promoter activity interaction Z-score,[4]; [22],-2.04 ± 0.13
same,promoter activity interaction Z-score,[5]; [7],0.474 ± 0.25
same,promoter activity interaction Z-score,[5]; [8],-0.0183 ± 0.11
same,promoter activity interaction Z-score,[5]; [9],-0.0377 ± 0.026
same,promoter activity interaction Z-score,[5]; [10],-0.0441 ± 0.24
same,promoter activity interaction Z-score,[5]; [11],0.394 ± 0.015
same,promoter activity interaction Z-score,[5]; [12],0.0576 ± 0.031
same,promoter activity interaction Z-score,[5]; [13],-0.0399 ± 0.15
same,promoter activity interaction Z-score,[5]; [14],-0.277 ± 0.03
same,promoter activity interaction Z-score,[5]; [15],0.201 ± 0.11
same,promoter activity interaction Z-score,[5]; [16],-0.0617 ± 0.12
same,promoter activity interaction Z-score,[5]; [17],-0.00712 ± 0.2
same,promoter activity interaction Z-score,[5]; [18],-0.3 ± 0.13
same,promoter activity interaction Z-score,[5]; [19],-0.211 ± 0.15
same,promoter activity interaction Z-score,[5]; [20],-0.1512 ± 0.0014
same,promoter activity interaction Z-score,[5]; [21],-0.176 ± 0.19
same,promoter activity interaction Z-score,[5]; [22],-0.581 ± 0.061
same,promoter activity interaction Z-score,[6]; [7],0.393 ± 0.4
same,promoter activity interaction Z-score,[6]; [8],-0.496 ± 0.057
same,promoter activity interaction Z-score,[6]; [9],-0.398 ± 0.89
same,promoter activity interaction Z-score,[6]; [10],0.889 ± 0.7
same,promoter activity interaction Z-score,[6]; [11],0.663 ± 0.58
same,promoter activity interaction Z-score,[6]; [12],0.117 ± 0.58
same,promoter activity interaction Z-score,[6]; [13],-0.413 ± 0.2
same,promoter activity interaction Z-score,[6]; [14],-0.0415 ± 0.32
same,promoter activity interaction Z-score,[6]; [15],-0.164 ± 0.13
same,promoter activity interaction Z-score,[6]; [16],-0.559 ± 0.79
same,promoter activity interaction Z-score,[6]; [17],-0.226 ± 0.6
same,promoter activity interaction Z-score,[6]; [18],-0.165 ± 0.64
same,promoter activity interaction Z-score,[6]; [19],-0.754 ± 0.24
same,promoter activity interaction Z-score,[6]; [20],-0.55 ± 0.46
same,promoter activity interaction Z-score,[6]; [21],-0.192 ± 0.73
same,promoter activity interaction Z-score,[6]; [22],-1 ± 0.74
